Reference: article PMC7862700, “An all-to-all approach to the identification of sequence-specific readers for epigenetic DNA modifications on cytosine”

Tests used:
Assay in all cases: DAPPL (digital affinity profiling via proximity ligation, sequencing); 10 mM Tris-HCl pH 7.5, 50 mM NaCl, 1 mM DTT, 4% glycerol, room temperature, 30 min; GST-TFs on glutathione beads, 16-mer random dsDNA library, 0.1% formaldehyde crosslink after washing; high values mean tight binding
Settings in all cases: protein: recombinant; tags: N-terminal GST; dsDNA, one strand shown
ERF = molecular target: T1, ERF (Homo sapiens, UniProt P50548 1-548)
T1 sequence: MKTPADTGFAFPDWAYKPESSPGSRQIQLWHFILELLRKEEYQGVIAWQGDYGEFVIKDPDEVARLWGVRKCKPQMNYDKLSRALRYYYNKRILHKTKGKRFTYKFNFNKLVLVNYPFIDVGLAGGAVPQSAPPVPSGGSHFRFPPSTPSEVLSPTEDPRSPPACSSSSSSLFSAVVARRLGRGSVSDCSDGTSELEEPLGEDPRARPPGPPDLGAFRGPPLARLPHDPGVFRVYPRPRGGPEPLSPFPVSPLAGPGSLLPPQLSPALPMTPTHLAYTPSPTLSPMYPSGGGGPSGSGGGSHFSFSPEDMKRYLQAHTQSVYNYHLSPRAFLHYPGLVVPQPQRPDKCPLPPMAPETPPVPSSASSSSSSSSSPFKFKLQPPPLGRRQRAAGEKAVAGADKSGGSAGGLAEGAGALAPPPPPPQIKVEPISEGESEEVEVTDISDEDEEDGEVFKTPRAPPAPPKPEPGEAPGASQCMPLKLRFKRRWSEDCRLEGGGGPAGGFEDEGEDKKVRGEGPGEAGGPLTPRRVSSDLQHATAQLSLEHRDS
Summary of the method: (§1)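 Binding signal is defined as a hexamer's read frequency for one factor over its frequency for the tag-only sample. To obtain reads, GST-fused human transcription factors were expressed in yeast, captured on glutathione beads, barcoded with DNA and pooled with that sample. Pools met 200 nmole of a 16-mer random double-stranded DNA library in Tris/NaCl/DTT/glycerol buffer for 30 min at room temperature before washing, 0.1% formaldehyde crosslinking, proximity ligation (BsaI/T4 ligase, 1 h, 37 °C), PCR and Illumina NextSeq500 sequencing.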

ETV3L = molecular target: T2, ETV3L (Homo sapiens, UniProt Q6ZN32 1-361)
T2 sequence: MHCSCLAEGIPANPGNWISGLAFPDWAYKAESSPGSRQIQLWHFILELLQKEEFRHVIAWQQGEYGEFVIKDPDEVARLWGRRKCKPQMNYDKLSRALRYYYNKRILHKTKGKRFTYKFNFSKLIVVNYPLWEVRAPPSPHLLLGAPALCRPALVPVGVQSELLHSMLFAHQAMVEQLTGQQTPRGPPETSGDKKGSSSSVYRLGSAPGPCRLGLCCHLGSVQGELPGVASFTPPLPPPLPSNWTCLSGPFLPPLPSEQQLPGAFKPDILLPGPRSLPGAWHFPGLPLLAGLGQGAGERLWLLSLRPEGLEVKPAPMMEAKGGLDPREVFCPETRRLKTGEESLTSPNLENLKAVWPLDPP
Summary of the method: as §1

ETS2 = molecular target: T3, ETS2 (Homo sapiens, UniProt P15036 1-469)
T3 sequence: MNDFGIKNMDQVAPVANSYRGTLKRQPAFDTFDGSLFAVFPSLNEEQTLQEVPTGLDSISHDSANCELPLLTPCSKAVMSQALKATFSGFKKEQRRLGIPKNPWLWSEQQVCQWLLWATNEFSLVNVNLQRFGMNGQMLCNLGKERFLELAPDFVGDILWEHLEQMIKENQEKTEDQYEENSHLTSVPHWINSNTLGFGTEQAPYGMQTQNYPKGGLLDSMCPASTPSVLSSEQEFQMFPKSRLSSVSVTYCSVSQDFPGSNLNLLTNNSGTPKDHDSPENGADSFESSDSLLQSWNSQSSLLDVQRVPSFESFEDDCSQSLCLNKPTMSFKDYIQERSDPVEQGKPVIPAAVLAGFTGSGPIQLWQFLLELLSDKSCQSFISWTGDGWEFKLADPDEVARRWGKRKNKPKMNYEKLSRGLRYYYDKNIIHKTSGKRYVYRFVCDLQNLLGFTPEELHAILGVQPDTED
Summary of the method: as §1

SPDEF = molecular target: T4, SPDEF (Homo sapiens, UniProt O95238 1-335)
T4 sequence: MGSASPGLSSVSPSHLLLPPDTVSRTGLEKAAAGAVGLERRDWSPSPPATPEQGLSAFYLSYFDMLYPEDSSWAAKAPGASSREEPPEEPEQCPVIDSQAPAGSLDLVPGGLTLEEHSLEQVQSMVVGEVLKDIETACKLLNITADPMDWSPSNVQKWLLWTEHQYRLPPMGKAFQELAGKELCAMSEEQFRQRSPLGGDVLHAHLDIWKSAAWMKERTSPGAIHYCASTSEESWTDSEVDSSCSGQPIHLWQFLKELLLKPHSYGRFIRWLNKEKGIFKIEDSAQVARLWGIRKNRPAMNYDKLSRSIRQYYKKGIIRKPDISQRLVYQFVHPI
Summary of the method: as §1

ETV7 = molecular target: T5, ETV7 (Homo sapiens, UniProt Q9Y603 1-341)
T5 sequence: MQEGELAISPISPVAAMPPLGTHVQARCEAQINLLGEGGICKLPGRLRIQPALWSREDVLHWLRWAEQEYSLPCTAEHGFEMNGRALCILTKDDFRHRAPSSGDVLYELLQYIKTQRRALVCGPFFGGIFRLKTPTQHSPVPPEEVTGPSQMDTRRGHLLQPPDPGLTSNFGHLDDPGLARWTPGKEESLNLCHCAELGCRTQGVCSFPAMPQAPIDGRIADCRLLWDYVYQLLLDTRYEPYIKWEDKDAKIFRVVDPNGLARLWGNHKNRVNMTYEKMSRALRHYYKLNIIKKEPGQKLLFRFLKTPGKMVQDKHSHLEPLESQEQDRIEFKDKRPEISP
Summary of the method: as §1

ELF5 = molecular target: T6, ELF5 (Homo sapiens, UniProt Q9UKW6-2 1-255)
T6 sequence: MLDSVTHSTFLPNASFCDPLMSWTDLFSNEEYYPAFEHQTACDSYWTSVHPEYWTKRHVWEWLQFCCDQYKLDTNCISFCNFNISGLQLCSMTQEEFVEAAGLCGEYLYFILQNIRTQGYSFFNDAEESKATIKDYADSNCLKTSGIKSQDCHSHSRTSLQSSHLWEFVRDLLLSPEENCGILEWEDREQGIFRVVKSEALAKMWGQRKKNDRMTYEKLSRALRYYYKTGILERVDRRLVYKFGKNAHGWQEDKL
Summary of the method: as §1

ETV3 = molecular target: T7, ETV3 (Homo sapiens, UniProt P41162-2 1-143)
T7 sequence: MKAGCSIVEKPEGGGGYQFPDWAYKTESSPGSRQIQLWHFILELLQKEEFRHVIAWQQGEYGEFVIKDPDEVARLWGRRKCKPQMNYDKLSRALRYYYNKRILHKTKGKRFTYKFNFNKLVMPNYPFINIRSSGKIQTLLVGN
Summary of the method: as §1

ETV6 = ETV6 (Homo sapiens, UniProt P41212 1-452)
Summary of the method: as §1

Chain of ETV6 (P41212 whole entry): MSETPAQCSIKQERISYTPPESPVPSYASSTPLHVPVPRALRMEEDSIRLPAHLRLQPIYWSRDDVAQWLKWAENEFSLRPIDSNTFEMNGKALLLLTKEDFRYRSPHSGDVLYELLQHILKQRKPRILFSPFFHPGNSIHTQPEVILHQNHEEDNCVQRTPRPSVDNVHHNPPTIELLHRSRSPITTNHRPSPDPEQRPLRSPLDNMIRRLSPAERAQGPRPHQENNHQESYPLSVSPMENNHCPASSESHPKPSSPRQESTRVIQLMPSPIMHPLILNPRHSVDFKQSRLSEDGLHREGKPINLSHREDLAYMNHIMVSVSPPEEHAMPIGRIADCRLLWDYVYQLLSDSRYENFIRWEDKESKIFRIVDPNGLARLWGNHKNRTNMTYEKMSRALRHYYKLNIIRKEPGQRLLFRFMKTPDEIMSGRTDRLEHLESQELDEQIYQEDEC

Sequence	binding signal (ERF)	binding signal (ETV3L)	binding signal (ETS2)	binding signal (SPDEF)	binding signal (ETV7)	binding signal (ELF5)	binding signal (ETV3)	binding signal (ETV6)
AATTAG	1.15 fold enrichment (6-mer frequency, TF over GST control)	1.12 fold enrichment (6-mer frequency, TF over GST control)	1.09 fold enrichment (6-mer frequency, TF over GST control)	1.06 fold enrichment (6-mer frequency, TF over GST control)	1.25 fold enrichment (6-mer frequency, TF over GST control)	1.1 fold enrichment (6-mer frequency, TF over GST control)	1.19 fold enrichment (6-mer frequency, TF over GST control)	1.13 fold enrichment (6-mer frequency, TF over GST control)
TTATGA	1.23 fold enrichment (6-mer frequency, TF over GST control)	1.22 fold enrichment (6-mer frequency, TF over GST control)	1.13 fold enrichment (6-mer frequency, TF over GST control)	1.13 fold enrichment (6-mer frequency, TF over GST control)	1.12 fold enrichment (6-mer frequency, TF over GST control)	1.09 fold enrichment (6-mer frequency, TF over GST control)	1.21 fold enrichment (6-mer frequency, TF over GST control)	1.19 fold enrichment (6-mer frequency, TF over GST control)
CTACCG	1.62 fold enrichment (6-mer frequency, TF over GST control)	1.69 fold enrichment (6-mer frequency, TF over GST control)	1.63 fold enrichment (6-mer frequency, TF over GST control)	1.63 fold enrichment (6-mer frequency, TF over GST control)	1.54 fold enrichment (6-mer frequency, TF over GST control)	1.64 fold enrichment (6-mer frequency, TF over GST control)	1.58 fold enrichment (6-mer frequency, TF over GST control)	1.53 fold enrichment (6-mer frequency, TF over GST control)
TTCAAT	1.32 fold enrichment (6-mer frequency, TF over GST control)	1.47 fold enrichment (6-mer frequency, TF over GST control)	1.42 fold enrichment (6-mer frequency, TF over GST control)	1.32 fold enrichment (6-mer frequency, TF over GST control)	1.3 fold enrichment (6-mer frequency, TF over GST control)	1.26 fold enrichment (6-mer frequency, TF over GST control)	1.37 fold enrichment (6-mer frequency, TF over GST control)	1.35 fold enrichment (6-mer frequency, TF over GST control)
TCTATC	1.37 fold enrichment (6-mer frequency, TF over GST control)	1.27 fold enrichment (6-mer frequency, TF over GST control)	1.16 fold enrichment (6-mer frequency, TF over GST control)	1.27 fold enrichment (6-mer frequency, TF over GST control)	1.27 fold enrichment (6-mer frequency, TF over GST control)	1.24 fold enrichment (6-mer frequency, TF over GST control)	1.2 fold enrichment (6-mer frequency, TF over GST control)	1.32 fold enrichment (6-mer frequency, TF over GST control)
GGGCCT	1.37 fold enrichment (6-mer frequency, TF over GST control)	1.21 fold enrichment (6-mer frequency, TF over GST control)	1.21 fold enrichment (6-mer frequency, TF over GST control)	1.24 fold enrichment (6-mer frequency, TF over GST control)	1.24 fold enrichment (6-mer frequency, TF over GST control)	1.17 fold enrichment (6-mer frequency, TF over GST control)	1.21 fold enrichment (6-mer frequency, TF over GST control)	1.21 fold enrichment (6-mer frequency, TF over GST control)
TGTTAA	1.19 fold enrichment (6-mer frequency, TF over GST control)	1.14 fold enrichment (6-mer frequency, TF over GST control)	1.11 fold enrichment (6-mer frequency, TF over GST control)	1.09 fold enrichment (6-mer frequency, TF over GST control)	1.1 fold enrichment (6-mer frequency, TF over GST control)	1.13 fold enrichment (6-mer frequency, TF over GST control)	1.16 fold enrichment (6-mer frequency, TF over GST control)	1.16 fold enrichment (6-mer frequency, TF over GST control)
CCCCCT	1.38 fold enrichment (6-mer frequency, TF over GST control)	1.23 fold enrichment (6-mer frequency, TF over GST control)	1.14 fold enrichment (6-mer frequency, TF over GST control)	1.05 fold enrichment (6-mer frequency, TF over GST control)	1.17 fold enrichment (6-mer frequency, TF over GST control)	1.37 fold enrichment (6-mer frequency, TF over GST control)	1.27 fold enrichment (6-mer frequency, TF over GST control)	1.15 fold enrichment (6-mer frequency, TF over GST control)
TCTTTC	1.33 fold enrichment (6-mer frequency, TF over GST control)	1.39 fold enrichment (6-mer frequency, TF over GST control)	1.43 fold enrichment (6-mer frequency, TF over GST control)	1.44 fold enrichment (6-mer frequency, TF over GST control)	1.27 fold enrichment (6-mer frequency, TF over GST control)	1.48 fold enrichment (6-mer frequency, TF over GST control)	1.44 fold enrichment (6-mer frequency, TF over GST control)	1.38 fold enrichment (6-mer frequency, TF over GST control)
CTAGCT	1.21 fold enrichment (6-mer frequency, TF over GST control)	1.29 fold enrichment (6-mer frequency, TF over GST control)	1.25 fold enrichment (6-mer frequency, TF over GST control)	1.27 fold enrichment (6-mer frequency, TF over GST control)	1.33 fold enrichment (6-mer frequency, TF over GST control)	1.27 fold enrichment (6-mer frequency, TF over GST control)	1.24 fold enrichment (6-mer frequency, TF over GST control)	1.32 fold enrichment (6-mer frequency, TF over GST control)
ACTGAT	1.26 fold enrichment (6-mer frequency, TF over GST control)	1.25 fold enrichment (6-mer frequency, TF over GST control)	1.28 fold enrichment (6-mer frequency, TF over GST control)	1.1 fold enrichment (6-mer frequency, TF over GST control)	1.13 fold enrichment (6-mer frequency, TF over GST control)	1.22 fold enrichment (6-mer frequency, TF over GST control)	1.25 fold enrichment (6-mer frequency, TF over GST control)	1.2 fold enrichment (6-mer frequency, TF over GST control)
TCCATA	1.37 fold enrichment (6-mer frequency, TF over GST control)	1.27 fold enrichment (6-mer frequency, TF over GST control)	1.25 fold enrichment (6-mer frequency, TF over GST control)	1.27 fold enrichment (6-mer frequency, TF over GST control)	1.14 fold enrichment (6-mer frequency, TF over GST control)	1.22 fold enrichment (6-mer frequency, TF over GST control)	1.22 fold enrichment (6-mer frequency, TF over GST control)	1.27 fold enrichment (6-mer frequency, TF over GST control)
AAACAC	1.34 fold enrichment (6-mer frequency, TF over GST control)	1.37 fold enrichment (6-mer frequency, TF over GST control)	1.38 fold enrichment (6-mer frequency, TF over GST control)	1.31 fold enrichment (6-mer frequency, TF over GST control)	1.34 fold enrichment (6-mer frequency, TF over GST control)	1.3 fold enrichment (6-mer frequency, TF over GST control)	1.33 fold enrichment (6-mer frequency, TF over GST control)	1.32 fold enrichment (6-mer frequency, TF over GST control)
CTTAAA	1.17 fold enrichment (6-mer frequency, TF over GST control)	1.3 fold enrichment (6-mer frequency, TF over GST control)	1.28 fold enrichment (6-mer frequency, TF over GST control)	1.27 fold enrichment (6-mer frequency, TF over GST control)	1.19 fold enrichment (6-mer frequency, TF over GST control)	1.16 fold enrichment (6-mer frequency, TF over GST control)	1.22 fold enrichment (6-mer frequency, TF over GST control)	1.26 fold enrichment (6-mer frequency, TF over GST control)
GTTCTT	1.16 fold enrichment (6-mer frequency, TF over GST control)	1.28 fold enrichment (6-mer frequency, TF over GST control)	1.2 fold enrichment (6-mer frequency, TF over GST control)	1.06 fold enrichment (6-mer frequency, TF over GST control)	1.18 fold enrichment (6-mer frequency, TF over GST control)	1.24 fold enrichment (6-mer frequency, TF over GST control)	1.09 fold enrichment (6-mer frequency, TF over GST control)	1.15 fold enrichment (6-mer frequency, TF over GST control)
